The record followed here is publication PMC7819943, “Rice protein-binding microarrays: a tool to detect cis-acting elements near promoter regions in rice”.

Whole data set: some 68,000 sequences, median “fluorescence intensity (a.u.)” near 9,100, cut for the highest 2% near 16,000. Only a selection was taken, and the highest values are over-represented in it overall.

Chain of OsWRKY34 (Q0JBA9 entry or part of it): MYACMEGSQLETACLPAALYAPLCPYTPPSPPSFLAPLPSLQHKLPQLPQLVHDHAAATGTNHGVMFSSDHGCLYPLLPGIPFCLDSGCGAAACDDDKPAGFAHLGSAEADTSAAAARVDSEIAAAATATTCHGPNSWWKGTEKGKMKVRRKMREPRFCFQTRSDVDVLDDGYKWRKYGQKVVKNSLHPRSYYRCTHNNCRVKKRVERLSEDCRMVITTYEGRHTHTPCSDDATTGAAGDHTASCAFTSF

In this assay the target is OsWRKY34 (Oryza sativa, UniProt Q0JBA9 1-250). Description: protein-binding microarray (RPBM); PBS, 2% BSA, 51.3 ng/ul salmon testes DNA, 50 uM zinc acetate, 200 nM TF, 25 C, 1 h; high values mean tight binding. Conditions: protein: recombinant; tags: N-terminal polyhistidine and DsRed monomer fusion (pET32a); label: CyDye5-dUTP incorporated in the synthesized complementary strand; 3' TTTTT single-stranded linker to array surface; dsDNA, one strand shown. The method in brief:
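Polyhistidine-tagged DsRed fusions of transcription factors, joined at the N-terminus, were expressed in E. coli BL21-CodonPlus and isolated on Ni–NTA. They were incubated at 200 nM for 1 h at 25 °C on a custom Agilent array, double-stranded and BSA-blocked, in PBS with 2% BSA, salmon testes DNA and 50 µM zinc acetate. The binding signal is per-feature fluorescence intensity (arbitrary units) read on an Axon 4000B scanner after washing.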
Regarding “GTTTACATGTGTAGATCTAATGATGCGTTCAATCTAGTTTCGGAGTCACCTAGTGCAG”, the binding signal is 8860 fluorescence intensity (a.u.).
Take “GGCAACCACCTCAATTATTATTCCATTCCCTACCACCACTCGGAGTCACCTAGTGCAG”: the binding signal is 9980 fluorescence intensity (a.u.).
“TTGATCCTTTTTCGCCGCTCACGCCGAGCTGCCCCGACAACGGAGTCACCTAGTGCAG”: the binding signal is 8340 fluorescence intensity (a.u.).
Take “CAATGTATTCAGGTACGCCGATTATTTGGTTGGTAGTAGTCGGAGTCACCTAGTGCAG”: the binding signal is 11500 fluorescence intensity (a.u.).
With “CGTTTGGCCAAGTATATGACGCCCTAACTTATAAGTTGACCGGAGTCACCTAGTGCAG” the figure was 8420 fluorescence intensity (a.u.); with “CTTTCTTTATTTCAAAAGTATGATACCGTTGACTTTTCACCGGAGTCACCTAGTGCAG”, 24900 fluorescence intensity (a.u.); with “GGGAGTGTGGAGGTGTTGTGCTGCGGCGTGGGTGTGTTGGCGGAGTCACCTAGTGCAG”, 8640 fluorescence intensity (a.u.).
Turning to “GTCGCCATCTTCCCATCCCCGCGCCGCCGTCCACCATGAGCGGAGTCACCTAGTGCAG”, the binding signal was 17200 fluorescence intensity (a.u.).
With “TCAAACATTTAAAAAAAAAGTCAACGGCGTCAAATATTTTCGGAGTCACCTAGTGCAG”, the binding signal was 8470 fluorescence intensity (a.u.).
For the sequence “TCAATCAACGGCTACTTGTATGTAATCTCCACGCATTCCACGGAGTCACCTAGTGCAG”, the binding signal was 8630 fluorescence intensity (a.u.).
As for “TAAAACGAATGGTCAAACGTTGGTCGAAAAGTCAACGGCGCGGAGTCACCTAGTGCAG”, the binding signal was 14400 fluorescence intensity (a.u.).
To “GCTTGGTCTATAAGTTGCTGCTCTGCCCTGCTCGGCCTCACGGAGTCACCTAGTGCAG” belongs 12000 fluorescence intensity (a.u.); to “TCATTATGGTGTTTCTTAATTGCTTTTTTCTTTTTATTATCGGAGTCACCTAGTGCAG”, 8300 fluorescence intensity (a.u.); to “ACATAACCCCGTCATCTCGGCGACCCTCTCTCGTGGTCGCCGGAGTCACCTAGTGCAG”, 8540 fluorescence intensity (a.u.).
“CAATTATCCTCTGTGCTGTTTGACATTTTCTTGGTTAGTGCGGAGTCACCTAGTGCAG”: the binding signal was 12000 fluorescence intensity (a.u.).
Consider “AAGGTTGTCTTGTTTGATTAGCTATTTTCTTTGCCTGGTTCGGAGTCACCTAGTGCAG”, for which the binding signal is 11400 fluorescence intensity (a.u.).
With “CGTCGACGACGTCTCGATCGATCGGTGGTGGTGGTGGTGGCGGAGTCACCTAGTGCAG” the figure was 8540 fluorescence intensity (a.u.); with “CCTCATCACAAAATGTTTGACGCTGTTGACTTTTTTAAAACGGAGTCACCTAGTGCAG”, 15900 fluorescence intensity (a.u.); with “AGAAGGAGGAGGAGGAGGAGGAGGAGGAGGGGAGGAGAGCCGGAGTCACCTAGTGCAG”, 10400 fluorescence intensity (a.u.).
With “TGCCGTGGGATGGGGTTGCGGGAGGAGGAGGGTGCTACTACGGAGTCACCTAGTGCAG” the figure was 17000 fluorescence intensity (a.u.); with “TACTGGGGAATCGGTGGTGGTGGCGGCGGCGGTGGCGGCGCGGAGTCACCTAGTGCAG”, 9690 fluorescence intensity (a.u.).
With “GTATGTGCCACGTCATCCAAAACCGGCCACAATACTGTCGCGGAGTCACCTAGTGCAG”, the binding signal was 8130 fluorescence intensity (a.u.).
As to “CGCCAACTCAACGCTGAAGCCGCTGCCTCACCATCTCGTCCGGAGTCACCTAGTGCAG”, the binding signal was 8780 fluorescence intensity (a.u.).
For the sequence “ACTAACGAAATTACTACTTCGTAGGGGTAGGGGTGGCGTGCGGAGTCACCTAGTGCAG”, the binding signal was 9370 fluorescence intensity (a.u.).
Take “ATGTAAGTCATTCTAGCATTTTTTACATTCATATTGATGTCGGAGTCACCTAGTGCAG”: the binding signal is 9380 fluorescence intensity (a.u.).
In the case of “GCTAAATACCAGCGAAGCAGTCGCCCGCGCAAACGCGCGCCGGAGTCACCTAGTGCAG”, the binding signal was 8220 fluorescence intensity (a.u.).
To “GTTGGGTGGGTTTCCCGTCTCCTTCCGATTGCTGAGTAGCCGGAGTCACCTAGTGCAG” belongs 19100 fluorescence intensity (a.u.); to “CTTTCCTTGCGCTGTTCTTCGCTTCATCCATCCATCAGCTCGGAGTCACCTAGTGCAG”, 10800 fluorescence intensity (a.u.).
Regarding “ACTTTCTTTTTTTCTTTTTAACCTTGACCTTTACTGGCATCGGAGTCACCTAGTGCAG”, the binding signal was 8690 fluorescence intensity (a.u.).
For the sequence “AATAGATGACGCCGTTGATTTTTTCTCACATGTTTGACCACGGAGTCACCTAGTGCAG”, the binding signal was 11700 fluorescence intensity (a.u.).
As for “ATTTTATCACCCTGCTTAGAGTTTCGCCCGGAGCCATGAACGGAGTCACCTAGTGCAG”, the binding signal is 10700 fluorescence intensity (a.u.).
For the sequence “CTTTGCATCTCTTCTTTTCTTTCTTTTTTTTTTCTTTTCTCGGAGTCACCTAGTGCAG”, the binding signal was 12100 fluorescence intensity (a.u.).
For “TGACTTTTTATCATATGTTTGACCGTTCGTCTTATTCAAACGGAGTCACCTAGTGCAG”, the binding signal was 10900 fluorescence intensity (a.u.).
With “TCCTCTCTGTCTCCGCCGATCTGCTCTGCCGCGACGCGCCCGGAGTCACCTAGTGCAG” the figure was 8180 fluorescence intensity (a.u.).
With “AAGAACACAACACACTTGATATATATACCTCACACACACTCGGAGTCACCTAGTGCAG” the figure was 8060 fluorescence intensity (a.u.); with “GTTGCTGGTTTTGTTAGTTTGGTGACCTTGACTTGTAAGACGGAGTCACCTAGTGCAG”, 8670 fluorescence intensity (a.u.).
Take “AGACGAACAGTCAAATATGTGCTAAAAAGTCAACGGTGTCCGGAGTCACCTAGTGCAG”: the binding signal is 17500 fluorescence intensity (a.u.).
To “CCGCTCTGATTCGCAAACTATAACACCAAACAAACGGGCGCGGAGTCACCTAGTGCAG” belongs 20100 fluorescence intensity (a.u.); to “GGTGAGCTCTCTTTAATGCATATACACAGCAGCCTATTGCCGGAGTCACCTAGTGCAG”, 8440 fluorescence intensity (a.u.); to “TAAATATTTGACACCGTTGACTTTTTACACATATTTGACCCGGAGTCACCTAGTGCAG”, 35100 fluorescence intensity (a.u.).
Consider “TATATATATGTGTGTGTGTGTGTGTGTGTGTGTGTGTGTGCGGAGTCACCTAGTGCAG”, for which the binding signal is 10100 fluorescence intensity (a.u.).
To “AGGTGAGGTGGAGGAGGAGGAGGAGGAGGAGATCGGGATGCGGAGTCACCTAGTGCAG” belongs 8790 fluorescence intensity (a.u.).
